Data taken from PMC5540273 (PLoS ONE, 2017).

Assays:
Conditions in all cases: concentration: 1 μM,replicates: in singlicate; n = 1
NEK11 = test system: NEK11
NEK1 = test system: NEK1
NEK2 = test system: NEK2
NEK3 = test system: NEK3
NEK4 = test system: NEK4
NEK5 = test system: NEK5
NEK6 = test system: NEK6
NEK7 = test system: NEK7
NEK9 = test system: NEK9
NIK = test system: T1, NIK
T1 construct: gene MAP3K14
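Also: KINOMEscan kinase panel screen.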

Row | Compound | %Inh (NEK11) | %Inh (NEK1) | %Inh (NEK2) | %Inh (NEK3) | %Inh (NEK4) | %Inh (NEK5) | %Inh (NEK6) | %Inh (NEK7) | %Inh (NEK9) | %Inh (NIK)
1 | O=C(NOCC1CC1)c1cc(Br)c(F)c(F)c1Nc1ccc(I)cc1Cl | 0% | 0% | 0% | 43% | 0% | 0% | 0% | 0% | 0% | 0%
2 | C[C@@H](Oc1cc(-n2cnc3cc(-c4cnn(C)c4)ccc32)sc1C(N)=O)c1ccccc1Cl [GSK580432] | 0% | 88% | 99.2% | 0% | 0% | 99.7% | 41% | 71% | 81% | 7%
3 | CN(c1cccc(CNc2nc(Nc3ccc4c(c3)CC(=O)N4)ncc2C(F)(F)F)c1)S(C)(=O)=O | 0% | 0% | 0% | 20% | 0% | 17% | 23% | 0% | 6% | 21%
4 | C[C@@H](Oc1cc(-n2cnc3cc(-c4ccncc4)ccc32)sc1C(N)=O)c1ccccc1Cl [GSK479719] | 0% | 66% | 96.5% | 5% | 21% | 82% | 0% | 12% | 62% | 0%
5 | CS(=O)(=O)c1cccc(CNc2nc(Nc3ccc4c(c3)[C@@H]3C[C@@H]4CNC3=O)ncc2C(F)(F)F)c1 | 0% | 0% | 0% | 23% | 1% | 0% | 19% | 12% | 2% | 26%
6 | O=C(Nc1cccc(C(F)(F)F)c1)c1cccc(Oc2ccc3nccn3n2)c1 | 52% | 0% | 0% | 17% | 0% | 12% | 2% | 0% | 0% | 36%
7 | C[C@@H](Oc1cc(-n2cnc3ccc(-c4ccncc4)cc32)sc1C(N)=O)c1ccccc1Cl [GSK483724] | 0% | 51% | 86% | 0% | 4% | 72% | 14% | 17% | 76% | 1%
8 | O=c1[nH]cc(-c2ccc(O)cc2)c2sc(-c3ccncc3)cc12 [GSK1033723] | 23% | 0% | 0% | 0% | 0% | 17% | 0% | 0% | 18% | 0%
9 | COc1cc2nccc(Nc3ccc(Oc4ccccc4)cc3)c2cc1OC.Cl [GI261656] | 0% | 0% | 0% | 0% | 0% | 0% | 0% | 0% | 2% | 0%
10 | Nc1nccc(-c2ccc3c(N)n[nH]c3c2)n1 [GSK1034945] | 0% | 0% | 3% | 9% | 0% | 4% | 0% | 3% | 10% | 0%
11 | O=C(Nc1n[nH]c2cc(-c3ccco3)ccc12)C1CC1 [SB-737447] | 24% | 6% | 0% | 28% | 7% | 0% | 0% | 0% | 0% | 0%
12 | Cc1ccc(CC(=O)N2CCc3cc(-c4cn(C)c5ncnc(N)c45)ccc32)cc1 [GSK2634758] | 59% | 31% | 96.9% | 7% | 11% | 45% | 19% | 0% | 20% | 16%
13 | CN(c1ccc2c(c1)nc(NCc1ccc(F)cc1)n2C)c1ccnc(Nc2ccc(CS(C)(=O)=O)cc2)n1.Cl [GW813244] | 0% | 0% | 0% | 36% | 0% | 0% | 0% | 0% | 21% | 0%
14 | CC(C)S(=O)(=O)N1CCN(Cc2ccc3c(c2)nc(NC(=O)c2ccsc2)n3C[C@H](O)c2ccccc2)CC1 [GW635815] | 1% | 0% | 0% | 0% | 9% | 8% | 0% | 0% | 1% | 9%
15 | O=C1NCCc2[nH]c(-c3ccncc3)cc21 | 0% | 0% | 0% | 18% | 0% | 2% | 29% | 0% | 0% | 44%
16 | Cl.Cl.NC[C@H](CC1CCCCC1)NC(=O)c1ccc(-c2ccnc3[nH]ccc23)s1 [GSK1581428] | 0% |  | 0% | 0% | 14% | 15% | 0% | 1% | 17% | 0%
17 | Cn1ccc2ncnc(Oc3ccc(NC(=O)Nc4cccc(C(F)(F)F)c4)c(Cl)c3)c21 | 0% | 0% | 0% | 9% | 0% | 0% | 9% | 0% | 0% | 7%

Row | Compound | %Inh (NEK11) | %Inh (NEK1) | %Inh (NEK2) | %Inh (NEK3) | %Inh (NEK4) | %Inh (NEK5) | %Inh (NEK6) | %Inh (NEK7) | %Inh (NEK9) | %Inh (NIK)
18 | CCn1c(-c2nonc2N)nc2cncc(Br)c21 [SB-738004] | 40% | 0% | 0% | 19% | 0% | 10% | 19% | 0% | 11% | 79%
19 | CC(C)c1nc(-c2cccc(NS(=O)(=O)c3ccccc3)c2)c(-c2ccnc(Nc3ccc4c(c3)CN(C)CC4)n2)s1 [GSK1649598] | 97.7% | 14% | 34% | 27% | 18% | 0% | 0% | 0% | 51% | 3%
20 | Cn1ccc2ncnc(Oc3ccc(NC(=O)Nc4ccnc(C(F)(F)F)c4)c(Cl)c3)c21 | 0% | 0% | 0% | 11% | 0% | 0% | 0% | 0% | 5% | 0%
21 | O=C(Nc1cccc(Oc2ccc3nccn3n2)c1)Nc1cccc(C(F)(F)F)c1 | 0% | 0% | 8% | 7% | 0% | 0% | 0% | 0% | 0% | 27%
22 | Cn1cc(-c2cccc3c(N)c(C(N)=O)nnc23)cn1 | 0% | 0% | 15% | 22% | 16% | 6% | 5% | 0% | 0% | 21%
23 | Cc1n[nH]c2cc(Nc3ccnc(Nc4cccc(CN5CCOCC5)c4)n3)ccc12 [GW682569] | 17% | 2% | 0% | 20% | 0% | 29% | 0% | 0% | 15% | 0%
24 | Cc1ccn2nc(-c3ccc(F)cc3)c(-c3ccncc3)c2c1.Cl [GW457859] | 43% | 12% | 0% | 3% | 0% | 0% | 0% | 0% | 4% | 38%
25 | O=C(NCC1CC1)c1ccc(-c2cc(C(=O)NC3CC3)ccc2F)cc1 [GW810445] | 0% | 3% | 0% | 0% | 0% | 0% | 0% | 0% | 0% | 0%
26 | N#Cc1cccc(C(=O)NC2CCN(c3ccnc(Nc4ccc(F)cc4)n3)C2)c1 (stereo not drawn) [GSK1379708] | 3% | 0% | 0% | 7% | 11% | 5% | 12% | 0% | 0% | 13%
27 | CCOC(=O)N1CCC(n2cnc(-c3ccc(F)cc3)c2-c2ccnc(N)n2)CC1 [SB-219952] | 20% | 0% | 0% | 21% | 15% | 26% | 0% | 31% | 23% | 0%
28 | CCN1CCN(CCCC(=O)Nc2n[nH]c3nc(-c4ccc(O)cc4)c(Br)cc23)CC1 [SB-731579] | 0% | 0% | 0% | 18% | 0% | 0% | 0% | 5% | 22% | 27%
29 | Cn1ccc2ncnc(Oc3ccc(NC(=O)Nc4cc(C(C)(C)C)on4)c(Cl)c3)c21 | 0% | 0% | 17% | 21% | 3% | 0% | 0% | 0% | 3% | 0%
30 | COc1cc2ncn(-c3cc(OCC4CCCCC4)c(C(N)=O)s3)c2cc1OC [GSK204559] | 0% | 12% | 40% | 0% | 10% | 9% | 0% | 21% | 33% | 16%
31 | OCCn1cc(-c2cnc3nnn(Cc4ccc5ncccc5c4)c3n2)cn1 | 0% | 0% | 6% | 32% | 0% | 0% | 0% | 8% | 0% | 15%
32 | CCNCC(Cc1ccccc1)NC(=O)c1cc(Br)c(-c2ccnc3[nH]ccc23)s1.Cl.Cl (stereo not drawn) [GSK1383280] | 0% | 79% | 18% | 17% | 0% | 79% | 0% | 0% | 10% | 0%
33 | Cc1ccc(Nc2ccnc(Nc3ccc4c(c3)CS(=O)(=O)C4)n2)cc1O.Cl [GW579362] | 5% | 31% | 17% | 46% | 3% | 70% | 0% | 23% | 27% | 27%
34 | Cl.c1ccc(Oc2ccc(Nc3ccnc4cc(-c5ccc(CN6CCNCC6)o5)ccc34)cc2)nc1 [GW567142] | 0% | 0% | 6% | 2% | 0% | 0% | 0% | 5% | 17% | 7%
